Source: PubChem (National Center for Advancing Translational Sciences (NCATS))
Sampled rows, rich in hits. Any-hit rate of the full collection: about 9.2%.
NPC1 promoter act = qHTS Assay for NPC1 Promoter Activators; Potency, µM (titrated, usually from 9.22 µM), actives largely listed as activators; AID 485313, 2010; Huh7 NPC1 promoter luciferase reporter, 24 h; 320,000 tested, 2.4% active; further: nearly all actives have a fitted effect of over 60% in size
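Stably transfected Huh7 (NPC1 promoter→luciferase), 1500 cells/well in Opti-MEM + 10% FBS, 2 h settle, then compound 24 h at 37 °C. Luminescence after 10 min with Amplite reagent.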
SMN2 splice up = qHTS Assay for Enhancers of SMN2 Splice Variant Expression; HEK293 SMN2-luciferase splicing reporter, luminescence, 30-36 h; Potency, µM (doses to about 46.1 µM), usual class: activators; 210,000 tested, 2.8% active; AID 1458, 2008; further: nearly all actives have a fitted effect of over 55% in size
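qHTS luciferase splicing reporter: luminescence rises when SMN2 exon 7 is included in transfected HEK293 cells. Compound exposure lasted 30-36 h at 37C, with 4.5 mM final sodium butyrate as control, followed by a ONE-Glo read.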
FLuc counter = qHTS profiling assay for firefly luciferase inhibitor/activator using purifed enzyme and Km concentrations of substrates (counterscreen for miR-21 project). purified FLuc, Km substrates, luminescence inhibition. AID 588342, 2011. Potency, µM (doses to about 57.5 µM), actives largely listed as inhibitors. 360,000 tested, 6.9% active; further: nearly all actives have a fitted effect of over 55% in size
Target sequence (P08659 whole entry, looked up): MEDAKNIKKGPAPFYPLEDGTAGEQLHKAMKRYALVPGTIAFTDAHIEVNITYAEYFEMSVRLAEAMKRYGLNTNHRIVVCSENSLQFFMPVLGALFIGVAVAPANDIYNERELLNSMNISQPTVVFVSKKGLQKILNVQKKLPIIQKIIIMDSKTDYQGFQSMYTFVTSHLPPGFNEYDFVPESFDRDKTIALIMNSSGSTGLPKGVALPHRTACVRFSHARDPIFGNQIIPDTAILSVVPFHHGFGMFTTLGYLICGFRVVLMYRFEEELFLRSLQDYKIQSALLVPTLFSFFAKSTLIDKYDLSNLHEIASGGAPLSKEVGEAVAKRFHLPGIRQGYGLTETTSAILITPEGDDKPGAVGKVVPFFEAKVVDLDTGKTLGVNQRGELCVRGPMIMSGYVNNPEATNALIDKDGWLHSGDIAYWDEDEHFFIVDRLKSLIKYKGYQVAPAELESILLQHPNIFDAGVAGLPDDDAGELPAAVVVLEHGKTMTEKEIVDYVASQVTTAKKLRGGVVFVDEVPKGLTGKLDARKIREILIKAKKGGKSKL
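Purified P. pyralis luciferase (10nM final) with 10uM D-luciferin and 10uM ATP (Km levels) in 50mM Tris acetate pH 7.5, 10mM Mg acetate, 0.01% Tween-20, 0.05% BSA; qHTS 6-point titration, ~60 µM downward; luminescence read.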
ELG1 genotox = qHTS screen for small molecules that induce genotoxicity in human embryonic kidney (HEK293T) cells expressing luciferase-tagged ELG1; HEK293T ELG1-luciferase reporter, luminescence, 16 h; Potency, µM (highest dose often 46 µM), most hits filed as activators; 330,000 tested, 1.3% active; AID 504466, 2011; further: nearly all actives have a fitted effect of over 60% in size
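Luminescence read-out: rising ELG1-luciferase signal, reflecting elevated ELG1 protein under genetic stress, flags genotoxic compounds. Cells were treated for 16 hr at 37 °C before ONE-Glo detection.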
ELG1 DNA repair = qHTS screen for small molecules that inhibit ELG1-dependent DNA repair in human embryonic kidney (HEK293T) cells expressing luciferase-tagged ELG1; HEK293T ELG1-luciferase reporter, luminescence, 16 h; DNA damage induced by 5-fluorouridine; Potency, µM (top dose mostly 46.1 µM), hits mostly inhibitors; 330,000 tested, 2.3% active; AID 504467, 2011; further: nearly all actives have a fitted effect of over 55% in size
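DMSO vehicle served as the neutral condition. Each well held 2,000 cells given 5-fluorouridine plus compound; after 16 hr at 37 °C/5% CO2, ONE-Glo was added and luciferase measured 30 min later.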
Rab9 prom act = qHTS Assay for Rab9 Promoter Activators; Huh7 Rab9 promoter-luciferase reporter, luminescence, 24 h; Potency, µM (titrated, usually from 9.22 µM), most hits filed as activators; 320,000 tested, 2.8% active; further: nearly all actives have a fitted effect of over 60% in size
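Luminescence read-out: Huh7 cells stably expressing Rab9-luciferase, treated 24 h with compound at 37 °C, then lysed with luciferase reagent for 10 min at ambient before reading.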
Hits are given with their value; 0 = inactive; ? = inconclusive; - = no result shown. The call rests on the fitted dose curve; in most records, active means well fitted curve in the direction sought with a large enough effect; inconclusive means small, poorly fitted or top-dose-only effect, or another doubt; inactive means no such curve, though single readings can be large; an effect the other way counts as inactive or inconclusive.

SMILES	NPC1 promoter act	SMN2 splice up	FLuc counter	ELG1 genotox	ELG1 DNA repair	Rab9 prom act
CCC(C)c1ccccc1NC(=O)COC(=O)c1ccc(N2CCCC2)c([N+](=O)[O-])c1 (stereo not given)	0	0	0	0	0	0
CC(=O)N1c2ccc(S(=O)(=O)N(C)CC(=O)NC3CCCC3)cc2CC1C (stereo not given)	0	-	0	0	0	0
COc1cc(/C=C2\C(=O)NN(c3ccc(C)cc3)C2=O)cc([N+](=O)[O-])c1O	0	0	27µM	0	0	0
COc1cc(/C=N/NC(=O)c2[nH]nc3c2CCc2ccccc2-3)ccc1O	0	0	27µM	0	?	0
Cc1c(-c2ccc(OCc3ccccc3)cc2)nc2ccccc2c1C(=O)O	0	-	21µM	0	?	0
CCN(CC)CCN1C(=O)c2ccccc2NC1c1ccc(N(C)C)cc1 (stereo not given)	0	0	23.9µM	0	?	0
Fc1ccc2c(c1)[C@H]1OCC[C@H]1[C@@H](c1ccco1)N2	0	0	0	0	0	0
Cc1cc(/C=C(\C#N)C(=O)NC2CCCCCC2)c(C)[nH]1	0	0	?	0	?	0
c1ccc(OCc2nc3ccccc3[nH]2)cc1	2.82µM	12.6µM	12µM	?	?	3.98µM
CCOC(=O)c1cnc(Nc2nc3ccccc3o2)nc1CN1CCN(C)CC1	0	12.6µM	0	?	?	0
C/C(=N\NC(=O)c1ccccc1)c1ccccc1F	1.4µM	5.6µM	12µM	5.8µM	?	0.56µM
CC(C)CCNC(=O)c1ccc(Cn2c(SCC(=O)NC(C)C)nc3ccccc3c2=O)cc1	-	-	0	-	-	-
O=C(NC1CCN(Cc2ccccc2)CC1)c1ccc(Cn2c(=O)c3ccccc3n(Cc3ccc(F)cc3)c2=O)cc1	-	0	0	-	-	-
COc1ccc(/C=C2\SC(=S)N(CCC(=O)Nc3cccc(O)c3)C2=O)cc1OC	0	-	?	0	0	0
O=S(=O)(CCSc1nc2ccccc2o1)c1nc2ccccc2s1	0	17.8µM	0	0	?	0
COc1cc2c(cc1NC(=O)COCC(=O)O)oc1ccccc12	0	-	17µM	0	0	0
CC/C(=N\NC(=O)c1cc(C2CC2)[nH]n1)c1ccccc1	3.5µM	-	13µM	?	?	?
COc1cccc(C(=O)COc2ccc3c(C)c(Cc4ccccc4)c(=O)oc3c2)c1	0	0	0	0	0	0
O=C(N/N=C/c1cccc([N+](=O)[O-])c1)c1cccs1	?	13µM	8.5µM	?	?	?
O=C(/C=C/c1ccc(S(=O)(=O)N2CCOCC2)cc1)N1CCN(c2ccccc2)CC1	0	0	0	0	?	0
CS(=O)(=O)Nc1cccc(C2=NN(C(=O)c3cccc([N+](=O)[O-])c3)C(c3cccs3)C2)c1 (stereo not given)	0	-	0	0	13µM	0
C=CCn1cccc(C(=O)Nc2ccc(C)c(Cl)c2)c1=O	2.5µM	-	9.5µM	?	?	?
COc1ccc(N2CCN(c3ncccc3C#N)CC2)cc1	0	0	0	0	0	0
Cc1c(C)n(Cc2ccccc2)c2ccc(C(=O)OCCN(C)C)cc12	0	-	21µM	0	0	0
Cc1ccc(-c2nc3ccccc3c(=O)o2)cc1	?	-	4.26µM	?	?	3.16µM
SMILES	NPC1 promoter act	SMN2 splice up	FLuc counter	ELG1 genotox	ELG1 DNA repair	Rab9 prom act
COc1ccc(C(=O)/C=C(\C)NCc2ccc3c(c2)OCO3)cc1	0	-	0	0	0	0
C/C(=N/OCC(=O)Nc1ccccc1)c1cccs1	?	0	9.53µM	?	?	?
Cc1ccc(C(=O)CNc2ccc(Br)cc2)cc1	0	0	0	0	?	0
CN(C)C(=O)Cn1cnc2c(cnn2-c2ccc(F)cc2)c1=O	0	-	0	0	0	0
O=C(O)c1ccc(/C=N/NC(=O)c2cc(-c3ccc4c5c(cccc35)CC4)n[nH]2)cc1	0	0	21µM	0	0	0
O=C(CC(=O)c1ccccc1)Nc1ccccn1	2.5µM	-	11µM	15µM	?	1.8µM
O=C(O)c1cc(N/N=C/c2ccc(N3CCOCC3)s2)ccc1Cl	?	?	7.6µM	?	?	3.2µM
Cc1cc(=O)n(Cc2ccc(F)cc2Cl)c2c1c(C)nn2-c1ccccc1	-	-	0	-	-	-
CC(C)C(NC(=O)c1ccc(C(C)(C)C)cc1)C(=O)NCC1(N(C)C)CCCCC1 (stereo not given)	0	-	0	0	0	0
CCOC(=O)c1cccc(NC(=O)NC(C)c2c(-n3cccc3)sc3c2CCN(C)C3)c1 (stereo not given)	-	-	0	-	-	-
CS(=O)(=O)c1ccc2nc(NC(=O)Cc3ccccc3)sc2c1	0	-	0	0	0	0
O=c1oc2ccccc2cc1-c1cn2cc(Cc3ccccc3F)sc2n1	-	0	0.34µM	-	-	-
COc1ccc(NC(=O)c2ccc(S(=O)(=O)N(C)C)cc2)cc1	0	-	0	0	0	0
O=C(Nc1ccc2nc(C3CC3)n(Cc3ccccc3)c(=O)c2c1)C1CC1	2.8µM	-	0	?	?	2.5µM
N#C/C(=C(/O)c1cccc(F)c1)c1nc2ccccc2s1	?	-	19µM	0	?	?
CCN(CC)C(=O)CSc1nc(N)c(C(=O)Nc2ccc(OC)cc2)s1	0	0	24µM	0	?	0
Cc1ccc(-c2ccc(SCC(=O)NCC3CCCO3)nn2)cc1 (stereo not given)	0	0	17µM	0	0	0
COc1ccc(CC(=O)OCCc2cc3cc(OC)c(OC)cc3c(=O)o2)cc1	0	-	0	0	0	0
COC(=O)Cn1ncc2c(C)n(Cc3ccccc3)c(C)c2c1=O	?	18µM	12µM	21µM	?	?
CC(C)CN(C(=O)c1ccc(N2CCCC2=O)cc1)c1c(N)n(Cc2ccccc2)c(=O)[nH]c1=O	0	-	0	0	0	0
O=[N+]([O-])c1ccc(CSc2nc3ccccc3o2)cc1	0.63µM	7.9µM	2.4µM	?	?	0.89µM
COc1ccc(S(=O)(=O)NCc2ccncc2)cc1NC(=O)c1ccccc1	0	-	0	0	0	0
COc1c(C)cc(Br)cc1C(=O)Nc1ccc(-c2nc3ncccc3o2)cc1	-	0	0	-	-	-
Cc1ccc(-c2cc(C(=O)N/N=C/c3c[nH]c4ccccc34)[nH]n2)cc1	0	0	11µM	0	0	0
CCn1c(Cc2ccccc2)nnc1SCC(=O)Nc1ccc2c(c1)OCO2	?	0	0	0	0	0
Cc1cccc(C(=O)Nc2nnc(S(=O)(=O)N3c4ccccc4CC3C)s2)c1 (stereo not given)	-	-	0	-	-	-
O=C(COC(=O)CNC(=O)C1CCCCC1)Nc1ccccc1OC(F)F	-	-	-	0	0	-
